Measured values as given in PubChem BioAssay (NCI).
The panel holds about 83,000 compounds, 20% with a hit somewhere; the sample as a whole holds those more often.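 Cells were grown in 96-well plates and exposed to the test compound at a single concentration for 48 hours; results are reported as percent growth, with values below 10 considered active.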 Values without a mark were called inactive. Activity calls are given as the source filed them.

How the values were obtained:
Experiment in all cases: NCI-60 one-dose screen, 48 h (100 = growth as untreated, 0 = no growth, -100 = all killed)
Conditions in all cases: 10 µM unless noted
SR leukemia = system: SR leukemia
OVCAR-8 ovarian = system: OVCAR-8 ovarian
OVCAR-4 ovarian = system: OVCAR-4 ovarian
SK-OV-3 ovarian = system: SK-OV-3 ovarian
IGROV1 ovarian = system: IGROV1 ovarian
OVCAR-3 ovarian = system: OVCAR-3 ovarian
HS 578T breast = system: HS 578T breast
NCI/ADR-RES ovarian = system: NCI/ADR-RES ovarian
OVCAR-5 ovarian = system: OVCAR-5 ovarian
RPMI-8226 leukemia = system: RPMI-8226 leukemia

Compound | growth (SR leukemia) | growth (OVCAR-8 ovarian) | growth (OVCAR-4 ovarian) | growth (SK-OV-3 ovarian) | growth (IGROV1 ovarian) | growth (OVCAR-3 ovarian) | growth (HS 578T breast) [%] | growth (NCI/ADR-RES ovarian) | growth (OVCAR-5 ovarian) | growth (RPMI-8226 leukemia)
CC1(c2ccccc2)OC1C(=O)O (stereo not given) | 101% | 107% | 112% | 117% | 96.8% | 103% | 109 | 94.5% |  | 
O=C(NC1=CC(=O)c2ccccc2C1=O)c1ccccc1 | -0.906% (active) | 22.4% |  | 32% | -30.1% (active) | -82.5% (active) | 25.3 |  | 42.2% | 
Cc1cc(N2CCN(C)CC2)nc(N(CCNc2ccnc3cc(Cl)ccc23)Cc2ccco2)n1 |  | 65.8% | 55.7% | 91.5% | 18.5% | 3.21% (active) | 68.7 | 38.7% | 73.3% | -3.89% (active)
NC1=C(C/C(N)=N\O)C(c2ccccc2Cl)c2c(ccc3ccccc23)O1 (stereo not given) | 54.7% | 90.7% | 110% | 92.2% | 59.2% | 77.9% | 83.9 | 57.6% |  | 
C=C(C)[C@@H]1CC[C@]2(C)CC[C@]3(C)[C@H](CC[C@@H]4[C@@]5(C)CCCNC(C)(C)[C@@H]5CC[C@]43C)[C@@H]12 |  | 84.1% | 94.5% | 113% | 94% | 76.2% | 101 | 97.3% | 107% | 30.1%
C#CCn1c2c(c3ccccc31)C[C@]1(C)[C@H]3CC[C@@H]4[C@@H]5C(=CCC[C@H]5C(=C)C)CC[C@@]4(C)[C@]3(C)CC[C@H]1C2(C)C |  | 105% | 100% | 108% | 98.4% | 108% | 93.8 | 106% | 101% | 106%
Fc1ccc2c(c1)c(-c1nc(-c3c[nH]c4ncccc34)cs1)cn2CCCN1CCCCC1 | -34.7% (active) |  | 70.6% | 94.4% | 45.7% | 61.7% | 75.1 | 74.1% | 88.3% | 
NNC(=O)c1nc2ccccc2[nH]1 | 96.4% |  | 118% | 83.3% | 106% | 108% | 109 | 112% | 97.9% | 
CN1CCN(c2ccc3nc(-c4[nH]ncc4Nc4ncnc5c4OCCCN5)[nH]c3c2)CC1 | 3.46% (active) | 0.0729% (active) | -35.2% (active) | -21.5% (active) | -21.4% (active) | -32.2% (active) |  | -6.16% (active) | -61.4% (active) | 
CN(CSc1ccc(Cl)cc1)c1ccc(CSc2ccc(Cl)cc2)cc1 |  | 93.3% | 67.9% | 108% | 42.9% | 62.6% | 93.3 |  | 120% | 18%
OCC1OC(n2cnc3c(Cl)ncnc32)CC1O (stereo not given) |  | 104% | 120% | 104% | 98.9% | 115% | 108 | 118% | 101% | 98.3%
Nc1c(Cl)cc(N=Nc2ccccc2)cc1Cl | 85.4% | 104% |  | 99% | 12.5% | 84.6% | 94.8 | 100% | 31.5% | 
Brc1ccc(Cn2nnnc2-c2ccn(-c3ccccc3)n2)cc1 |  | 110% | 72.7% | 82.1% | 77.8% | 86.8% | 77.7 |  | 32% | 59.2%
CC[C@H](CC[C@@H](C)[C@H]1CC[C@H]2[C@@H]3/C(=C/c4cccnc4)C(=O)C4=CC(=O)CC[C@]4(C)[C@H]3CC[C@]12C)C(C)C |  | 64.5% | 100% | 112% | 95.6% | 102% | 107 | 90.5% | 105% | 74.4%
Cc1ccc(-c2nn(Cc3cn(-c4cc(C)nc5ccccc45)nn3)c3ncnc(N)c23)cc1 | 61.6% | 62.5% | 51.7% | 56.5% | 15.5% | 53.1% | 18.2 | 59.7% |  | 
COc1cc2c(cc1OC)C(=O)/C(=C/c1cc(-c3ccc4c(c3)OCO4)n[nH]1)C2 | -43.8% (active) |  | 14.4% | 33.6% | 52.7% | -50.4% (active) |  |  | 37.9% | 
